From PubChem BioAssay (NCATS)
Values joined by “and” are separate entries in the source; they are usually repeats but may differ in a detail not shown here. Identical values can stand only once. Inconclusive results are not listed. Entries that show only a call come without a potency. Active and inactive are the calls of the source. Unless noted, calls follow the shape of the dose curve; as a rule, active = well fitted curve in the direction sought with a large enough effect; inconclusive = small, poorly fitted or top-dose-only effect, or another doubt; inactive = no such curve, though single readings can be large; an effect the other way counts as inactive or inconclusive.

Columns and labels:
[1] = qHTS assay to identify small molecules that stimulate interleukin-8 (IL-8) secretion (AID 651758; active = well fitted activation curve with a large enough effect in the signal ratio; the % refers to the signal ratio); conditions: HTRF ratio (665/615); series mostly up to 92.2 µM
In short: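 THP-1, 2000 cells/well; cpd 16 h, 37 C; add cryptate + XL665 anti-IL-8 Abs; RT 1-3 h; TR-FRET read.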

[2] = biological target: Glutaminase kidney isoform, mitochondrial (Homo sapiens) (UniProt O94925); test: qHTS for Inhibitors of Glutaminase (GLS): LOPAC Validation (AID 624146); conditions: glutaminase enzyme activity inhibition; series mostly up to 46.1 µM; also: nearly all actives have a fitted effect of over 60% in size; also: potency is read from the fitted curve at half-maximal effect
In short: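 Two-point fluorescence kinetic (t0, 30 min RT) for hKGA; glutamate detected via glutamate oxidase–HRP–Amplex Red. Substrate: 1 mM L-glutamine solution; buffer 45 mM KH2PO4, pH 8.2.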

[3] = qHTS of Trypanosoma Brucei Inhibitors: LOPAC Validation (AID 624147); conditions: purified enzyme assay, luminescence, 45 min; series mostly up to 57.5 µM
In short: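 Activity of T. brucei pyruvate kinase was followed by Kinase-Glo Plus luminescence after the enzyme reacted 45 min at room temperature with 130 uM ADP (final) and substrate. Test compounds were added before ADP at multiple concentrations.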

[4] = biological target: Glucagon-like peptide 1 receptor (Homo sapiens) (UniProt P43220); test: qHTS of GLP-1 Receptor Agonists: LOPAC Validation (AID 624148); conditions: GLP-1R agonist cell assay; series mostly up to 46.1 µM;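 also: higher luminescence signal means agonism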
In short: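 HEK293 cells stably co-expressing a cAMP-responsive luciferase reporter and a hypersensitive GLP-1R were plated 12 h at 37 °C and exposed to compounds for 4-6 hr at 37 °C, 5% CO2. Luminescence was read 12 min after adding detection reagent.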

[5] = qHTS of Nrf2 Activators: LOPAC Validation (AID 624149); conditions: Nrf2/ARE reporter cell assay; series mostly up to 46.1 µM
In short: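 ARE reporter activation measured in AREc32 firefly luciferase cells after 24 hr compound exposure; Steady-Glo luminescence.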

[6] = HTS Assay for Allosteric Antagonists of the Human D2 Dopamine Receptor: Hit Validation in HTRF (AID 624455); conditions: Cells stably expressing D1 dopamine receptor, inhibition mode; series mostly up to 46.1 µM;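 also: stable D1 dopamine receptor cell line scored for blocking the D1 response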
In short: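 Signal from an HTRF read-out in D1-expressing stable cells gave hit activity as inhibition of the D1 response.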

Sequence of Glucagon-like peptide 1 receptor (Homo sapiens) (P43220 whole entry, looked up): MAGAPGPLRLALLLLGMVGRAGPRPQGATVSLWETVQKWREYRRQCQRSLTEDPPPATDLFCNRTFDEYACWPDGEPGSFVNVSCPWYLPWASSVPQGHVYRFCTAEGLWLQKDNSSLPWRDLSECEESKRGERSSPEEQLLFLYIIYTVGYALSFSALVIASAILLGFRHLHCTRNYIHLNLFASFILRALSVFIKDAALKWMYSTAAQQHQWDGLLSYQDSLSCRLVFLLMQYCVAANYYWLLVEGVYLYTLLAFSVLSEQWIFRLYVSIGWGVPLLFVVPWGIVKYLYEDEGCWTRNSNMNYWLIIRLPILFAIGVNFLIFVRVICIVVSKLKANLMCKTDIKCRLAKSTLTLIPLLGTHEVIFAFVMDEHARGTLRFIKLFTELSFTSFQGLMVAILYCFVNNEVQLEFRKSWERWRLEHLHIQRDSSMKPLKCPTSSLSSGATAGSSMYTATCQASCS
Sequence of Glutaminase kidney isoform, mitochondrial (Homo sapiens) (O94925 whole entry, looked up, canonical isoform): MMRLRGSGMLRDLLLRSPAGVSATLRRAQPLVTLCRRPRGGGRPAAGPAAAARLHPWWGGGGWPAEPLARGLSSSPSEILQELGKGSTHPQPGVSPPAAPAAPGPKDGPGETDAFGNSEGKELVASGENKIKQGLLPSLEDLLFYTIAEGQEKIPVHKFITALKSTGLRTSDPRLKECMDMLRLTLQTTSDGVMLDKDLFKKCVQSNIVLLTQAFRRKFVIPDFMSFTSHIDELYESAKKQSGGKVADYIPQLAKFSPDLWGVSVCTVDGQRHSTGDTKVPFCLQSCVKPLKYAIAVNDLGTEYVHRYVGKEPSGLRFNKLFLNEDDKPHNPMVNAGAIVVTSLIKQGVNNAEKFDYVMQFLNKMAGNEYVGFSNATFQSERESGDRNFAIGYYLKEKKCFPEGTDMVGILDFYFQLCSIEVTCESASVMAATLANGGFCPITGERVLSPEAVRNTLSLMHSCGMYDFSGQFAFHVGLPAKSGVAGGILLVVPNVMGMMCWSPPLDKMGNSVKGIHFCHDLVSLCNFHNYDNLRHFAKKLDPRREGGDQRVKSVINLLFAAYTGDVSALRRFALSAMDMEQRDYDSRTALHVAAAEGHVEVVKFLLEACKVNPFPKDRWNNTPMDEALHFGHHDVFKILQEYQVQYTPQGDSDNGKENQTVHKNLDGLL

Compound | outcome [1] | Potency [2] | outcome [3] | outcome [4] | outcome [5] | Potency [6]
O=C(O)COc1ccccc1 | inactive |  |  |  |  | 
C1CCC(NC2CCCCC2)CC1 | inactive |  |  |  |  | 
C[C@]12CCC3C(CC[C@H]4C[C@H](O)CC[C@]34C)C1CC[C@@H]2C(=O)CO (some centres not stated) |  | inactive | inactive | inactive | inactive | inactive
O=C(O)[C@@H]1CCN1 |  | inactive | inactive | inactive | inactive | inactive
C[N+]1(C)C2CCC1CC(OC(=O)C(CO)c1ccccc1)C2 (configuration not stated) |  | inactive | inactive | inactive | inactive | inactive
C/C=C(/C)C(=O)O[C@H]1C(C)=C2[C@H]([C@@H]1OC(=O)CCCCCCC)[C@@](C)(OC(C)=O)C[C@H](OC(=O)CCC)[C@@]1(O)[C@H]2OC(=O)[C@@]1(C)O |  | inactive | inactive | inactive | inactive | inactive
CCCN1CCO[C@@H]2c3cc(O)ccc3OC[C@H]21 |  | 4.47 µM (active) and 1.41 µM (active) | inactive | inactive | inactive | inactive
CC(C)Oc1cccnc1N(C)C1CCN(Cc2ccccc2)CC1 |  | inactive | inactive | inactive | inactive | inactive
CC(=O)NCCc1c[nH]c2ccccc12 |  | inactive | inactive | inactive | inactive | inactive
COc1cc(C(O)CN)ccc1O (configuration not stated) |  | 2.24 µM (active) | inactive | inactive | inactive | inactive
CC[C@@]1(O)C(=O)OCc2c1cc1n(c2=O)Cc2cc3ccccc3nc2-1 |  | inactive | inactive | inactive | inactive | inactive
O=C1CCCN1CC#CCN1CCCC1 |  | inactive | inactive | inactive | inactive | inactive
